PubChem BioAssay (NCI)
Compounds without any hit were thinned out: in the full panel of roughly 83,000, 20% have a hit.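 Note: values are percent growth. 100 is the growth of untreated cells, values between 100 and 0 indicate rising inhibition; between -100 and 0 indicates cell death.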 Values without a mark were called inactive. Active and inactive are the calls of the source. How the source made its calls: active means growth percent below 10; inactive means the rest.

Columns and labels:
Experiment in all cases: NCI-60 one-dose screen, 48 h (100 = growth as untreated, 0 = no growth, -100 = all killed)
Details in all cases: 10 µM unless noted
NCI-H23 lung = tested on: NCI-H23 lung
NCI-H226 lung = tested on: NCI-H226 lung
NCI-H322M lung = tested on: NCI-H322M lung
HOP-62 NSCLC = tested on: HOP-62 NSCLC
NCI-H460 lung = tested on: NCI-H460 lung
NCI-H522 lung = tested on: NCI-H522 lung
A549/ATCC NSCLC = tested on: A549/ATCC NSCLC
786-0 renal = tested on: 786-0 renal
COLO 205 colon = tested on: COLO 205 colon
DU-145 prostate = tested on: DU-145 prostate
K-562 leukemia = tested on: K-562 leukemia
MALME-3M melanoma = tested on: MALME-3M melanoma
MDA-MB-231 breast = tested on: MDA-MB-231 breast
RXF 393 renal = tested on: RXF 393 renal
SF-268 CNS = tested on: SF-268 CNS
SF-539 CNS = tested on: SF-539 CNS
UACC-257 melanoma = tested on: UACC-257 melanoma
M14 melanoma = tested on: M14 melanoma
HCT-15 colon = tested on: HCT-15 colon
SF-295 CNS = tested on: SF-295 CNS

Row | SMILES | growth (NCI-H23 lung) | growth (NCI-H226 lung) | growth (NCI-H322M lung) | growth (HOP-62 NSCLC) | growth (NCI-H460 lung) | growth (NCI-H522 lung) | growth (A549/ATCC NSCLC) | growth (786-0 renal) | growth (COLO 205 colon) | growth (DU-145 prostate) | growth (K-562 leukemia) | growth (MALME-3M melanoma) | growth (MDA-MB-231 breast) | growth (RXF 393 renal) | growth (SF-268 CNS) | growth (SF-539 CNS) | growth (UACC-257 melanoma) | growth (M14 melanoma) | growth (HCT-15 colon) | growth (SF-295 CNS)
1 | C[C@]12CC[C@@H]3c4ccc(O)cc4CC[C@H]3[C@@H]1CC[C@@H]2NS(=O)(=O)c1cccc(Br)c1 | 68.1% | 60.5% | 70.6% | -16.6% (active) | 61.7% | 40.4% | 43.2% | 70.3% | 64.7% | 75% | 30.1% | 63.2% | 71.1% | 42.6% | 59.7% | 85.6% | 80.3% | 68.9% | 50.9% | 
2 | COc1ccc(-n2nnc(C(=O)O)c2-c2cc(OC)c(OC)c(OC)c2)cc1 | 103% | 104% | 108% | 114% | 106% | 83.6% | 100% | 99.7% | 104% | 116% | 95.1% | 112% | 122% | 105% | 115% | 103% | 102% | 104% | 101% | 
3 | COC(=O)[C@]12CC[C@@H](C)[C@H](C)[C@@H]1C1=CC[C@@H]3[C@@]4(C)C[C@@H](OC(=O)c5ccco5)[C@H](O)[C@@](C)(CO)[C@@H]4[C@H](O)C[C@@]3(C)[C@]1(C)CC2 | -84.1% (active) | -53.4% (active) | -93.8% (active) | -88.3% (active) | -84.7% (active) | -83.3% (active) | -92.7% (active) | -77.8% (active) | -93.3% (active) | -100% (active) | -100% (active) | -73.4% (active) | -65.7% (active) | -79% (active) | -79.6% (active) | -90.1% (active) |  | -59.5% (active) | -95.7% (active) | -98.3% (active)
4 | O=C(/C=C/c1cc2ccccc2[nH]c1=O)c1ccc(Cl)cc1 | 25.7% | 40.7% | 62.4% | 44.4% | 12% | -57.5% (active) | 42.1% | 43% | 49.4% | 12.4% | 17.1% | 46.4% | 32.2% | 12.9% | 30.7% |  | 45.3% | 44.7% | 41.6% | 42.7%
5 | COc1ccc2nc3cc(Cl)ccc3c(N3CCN(c4ccnc(Nc5ccc(F)cc5)n4)CC3)c2c1 | 89.3% | 98.5% | 97.7% | 92.9% | 94% | -5.18% (active) | 79.5% | 70.4% | 108% | 93.1% | 43.1% | 105% | 58.4% |  | 79.2% | 85.4% | 105% | 102% | 48.3% | 75.9%
6 | O=C(NCCCO)c1cc(Cl)ccc1O | 8.32% (active) | 24.3% | 83.6% | 36.3% | 9.74% (active) | -1.53% (active) | 38.5% | 49.5% | 25% | 36.1% | 11.1% | 0.89% (active) | 28.2% | 40.7% | 28.4% | 45% | 16.4% | 30.3% | 77.5% | 
7 | CCOC(=O)c1c(C)c(C(=O)OCC)n(C)c1C | 121% | 66.6% | 85.4% | 74.4% | 117% | 102% | 91.7% | 92.5% | 141% | 99% | 103% | 112% | 85.6% |  | 93.9% | 101% | 134% | 112% | 102% | 87.1%
8 | O=c1ccn(C2CCCO2)c(=O)[nH]1 (stereo not given) | 119% | 114% | 117% | 107% | 106% | 98.5% | 95.3% | 109% | 118% | 109% | 105% | 116% | 107% | 111% | 104% | 91.6% | 90.9% | 107% | 105% | 
9 | Clc1cccc(Cc2cn3cc(-c4ccccc4)nc3s2)c1 | 62.6% | 73% | 63.5% | 69.7% | 16.5% | 45.9% | 37.5% | 68.9% | -36.6% (active) | 52.4% | 21.1% | 85.5% | 52.2% | 94% | 64.9% | 41.6% | 37.4% | 6.04% (active) | 40.4% | 
10 | CN(C)c1nc(-c2ccco2)n2nc(-c3ccco3)cc2n1 | 87.9% | 87.1% | 94% | 90.6% | 95.5% | 94.8% | 92.9% | 97.2% | 116% | 121% | 101% | 131% | 74.2% | 106% | 118% | 94.7% | 106% | 99.7% | 78.1% | 
11 | O=C(O)c1ccccc1C(=O)OC1CCCC2CCCC21 (stereo not given) | 95.1% | 101% | 115% | 98.2% | 112% | 107% | 101% | 116% | 117% | 103% | 102% | 133% | 121% | 104% | 106% | 102% | 105% | 115% | 92.1% | 
12 | O=C(/C=C/c1ccc(O)c(O)c1)N1CCN(c2ccc(Cl)cc2)CC1 | 62.9% | 63.8% | 85.1% | 88.2% | 46.4% | -3.39% (active) | 61.2% | 73.1% | 71.4% | 69.4% | 61.8% | 66.2% | 59.2% | 58% | 57% | 66.4% | 81.8% | 67.8% | 48.5% | 
13 | COc1ccc(-c2nnc(COc3ccc(NC(=O)Nc4cc(C(F)(F)F)cc(C(F)(F)F)c4)cc3F)o2)cc1 | -11% (active) | 7.41% (active) | 23.4% | 12.3% | 4.82% (active) | -17.8% (active) | 3.87% (active) | 16.2% | -40.7% (active) | 12.4% | 9.15% (active) | -16.5% (active) | -22.6% (active) | 16.3% | 18.8% | 20.3% | 0.873% (active) | 18% | 10% | 
14 | O=C(Nc1ccncc1)C(=O)c1cn(S(=O)(=O)c2cccc(F)c2)c2ccccc12 | 34% | 75.8% | 101% | 52.7% | 65.4% | -12.5% (active) | 67.3% | 61.7% | 106% | 50% | 23.9% | 58.2% | 67.4% | 59.9% | 75.9% | 27.3% | 75.6% | 26.8% | 25.3% | 
15 | CCOC(=O)c1cc(-c2cccnc2)nc2c(Cl)cc(Cl)cc12 | 89.6% | 98.9% | 84.1% | 92.5% | 106% | 93.6% | 74.9% | 72.5% | 121% | 103% | 105% | 124% | 103% |  | 73% | 79.6% | 120% | 117% | 96.6% | 90.2%
